# Assay results published in PubChem BioAssay (NCI).
# Several values for one entry are separate records, joined by “and”; a condition that tells them apart may be missing. Equal entries are not always repeated. About 83,000 compounds went through this panel and 20% of them were active in at least one assay; those are over-represented in the sample as a whole.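 Note: values are percent growth. 100 is the growth of untreated cells, values between 100 and 0 indicate rising inhibition; between -100 and 0 indicates cell death.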 Activity calls are given as the source filed them.
# Tested on: OVCAR-4 ovarian
# Assay: NCI-60 one-dose screen, 48 h (100 = growth as untreated, 0 = no growth, -100 = all killed)
# Conditions: 4.75 µM
# Experimental: Growth inhibition of the OVCAR-4 human tumor cell line is measured as a screen for anti-cancer activity. Cells are grown in 96 well plates and exposed to the test compound for 48 hours. Compounds are tested at a single concentration, which is 10^-5 M for most compounds. The reported endpoint is percent growth (GI% or GIPRCNT), where numbers from 0 - 100% represent growth inhibition, and numbers from -100% - 0 represent cell death. For example, a value of 40 represents 60% growth inhibition. A value of 0 means no net growth occurred over the course of the experiment. A value of -40 indicates 40% of cells at the beginning of the experiment died by the end of the experiment. A value of -100 means all cells are dead at the end of the experiment.
# NCI-60 Human Tumor Cell Lines Screen was performed using the standard one-dose NCI protocol, which is described in more detail at https://dtp.cancer.gov/discovery_development/nci-60/default.htm.
# Compounds with GIPRCNT values below 10 were considered active. Activity score was based on GIPRCNT using the following formula: […]
# Score is 0 for GIPRCNT values of 100 or above, 50 for GIPRCNT values of 0, and 100 for GIPRCNT values of -100.
row,SMILES,growth
1,CC(=O)OCC1OC([S-])C(OC(C)=O)C(OC(C)=O)C1OC(C)=O.[Au+].c1ccc(CN2[CH-]N(Cc3ccccc3)C(c3ccccc3)=C2c2ccccc2)cc1,12.6% (inactive)

# Same assay, conditions: 10 µM
row,SMILES,growth
1,CC(=O)OCC1OC([S-])C(OC(C)=O)C(OC(C)=O)C1OC(C)=O.[Au+].c1ccc(CN2[CH-]N(Cc3ccccc3)C(c3ccccc3)=C2c2ccccc2)cc1,34.2% (inactive)

# Same assay, conditions: 10 µM unless noted
row,SMILES,growth
1,CC1=CC(=Nc2ccc(N(CCCl)CCCl)cc2)C=C(C)C1=O,-35.7% (active)
2,O=S(OO)c1cc(Cl)c(O)c(Cl)c1 (stereo not given),89.9% (inactive)
3,[N-]=[N+]=CC(=O)CCC(=O)C=[N+]=[N-],108% (inactive)
4,O=P1(N(CCCl)CCCl)NCCCO1 (stereo not given),111% (inactive)
5,CC(=O)C(N)Cc1ccccc1 (stereo not given),99.1% (inactive)
6,C=CC1CN2CCC1CC2C(O)c1ccnc2ccccc12 (stereo not given),129% (inactive)
7,CCCC1CCCCC12C(=O)NC(=O)NC2=O (stereo not given),94.1% (inactive) and 104% (inactive)
8,C[Se]/C=C1/C(=O)N(c2c(Cl)cccc2Cl)c2ccccc21,34.3% (inactive)
9,CC12CCC3C(CCC4CC(O)CCC43C)C1CCC2=O (stereo not given),108% (inactive)
10,COC(=O)C12C3C4C1C1C2C3C41NC(=O)c1csc([C@@H](C[C@H](C(C)C)N(C)C(=O)[C@@H](NC(=O)[C@H]2CCCCN2C)C2CC2)OC(C)=O)n1 (stereo not given in full),49.9% (inactive)
11,Cc1nnc([S-])o1.[Au+].c1ccc([PH+](c2ccccc2)c2ccccc2)cc1,60.4% (inactive)
12,Cc1cc(N)ccc1N,104% (inactive)
13,CC[C@H](C)[C@H](NC(=O)[C@H]1CCCCN1C)C(=O)N(C)[C@H](C[C@@H](OC(C)=O)c1cccc(C(=O)N[C@@H](Cc2ccccc2)C[C@H](C)C(=O)OC)n1)C(C)C,48.8% (inactive)
14,O=NN1CCCCC1,110% (inactive)
15,CC[C@H](C)[C@H]1O[C@]2(C=C[C@@H]1C)C[C@@H]1C[C@@H](C/C=C(\C)[C@@H](O[C@H]3C[C@H](OC)[C@@H](O[C@H]4C[C@H](OC)[C@@H](NC)[C@H](C)O4)[C@H](C)O3)[C@@H](C)/C=C/C=C3\CO[C@@H]4[C@H](O)C(C)=C[C@@H](C(=O)O1)[C@]34O)O2,-1.85% (active)
16,CN1[C@@H](CC(=O)c2ccccc2)CCC[C@H]1CC(=O)c1ccccc1,107% (inactive)
17,C/C=C(/C)C(=O)O[C@H]1CC[C@@]2(C)[C@@H]3CC[C@H]4[C@]5(O)C[C@H](O)[C@@]6(O)[C@@H](CN7C[C@@H](C)CC[C@H]7[C@@]6(C)O)[C@]5(O)C[C@@]42O[C@@]13O,102% (inactive)
18,Cn1cc(-c2csc(-c3cn(CCCCN4CCOCC4)c4ccc(F)cc34)n2)c2cccnc21,84.5% (inactive)
19,CC1=C(C)C(=O)O[C@@H]([C@](C)(O)[C@]2(O)CC[C@@]3(O)[C@@H]4C[C@H]5O[C@]56CC=CC(=O)[C@]6(C)[C@H]4CC[C@]23C)C1,7.99% (active)

row,SMILES,growth
1,C[C@]12CC[C@@H](OC(=O)N(CCCl)N=O)C[C@@H]1CC[C@@H]1[C@@H]2CC[C@]2(C)C(=O)CC[C@@H]12,73% (inactive)
2,CCCCCCCCCCCCCCCCCCn1cc[n+](C)c1,-19.3% (active) and -13.3% (active)
3,NC(N)=NC(N)=Nc1ccc(Cl)cc1,96.3% (inactive)
4,N#CCC(=O)c1ccccc1,109% (inactive)
5,C[N+]1(C)CCCC1c1cccnc1 (stereo not given),107% (inactive)
6,c1ccc2c(c1)O[As](O[As]1Oc3ccccc3O1)O2,40.3% (inactive)
7,C[C@]12CCC3[C@@H](C[C@@H]4SC(Nc5ccccc5)=N[C@@]45CC(=O)CC[C@]35C)[C@@H]1CCC2=O (stereo not given in full),31.7% (inactive)
8,O=C(Cc1ccccc1)NC(O)C(Cl)(Cl)Cl (stereo not given),105% (inactive)
9,C[C@]12C[C@H](c3ccoc3)OC(=O)[C@H]1CC[C@@]1(C)[C@@H]2[C@H]2C=C[C@]1(O)C(=O)O2,93.7% (inactive)
10,Cc1ccc(N2CCN(CCC#N)CC2)cc1,110% (inactive)
11,CC[C@H](C)[C@H](NC(=O)c1cnccn1)C(=O)N(C)[C@H](C[C@@H](OC(C)=O)c1nc(C(=O)N[C@@H](Cc2ccccc2)C[C@H](C)C(=O)OC)cs1)C(C)C,45.9% (inactive)
12,Cc1ccc(NC2=N[C@]34CC(=O)CC[C@]3(C)[C@H]3CC[C@]5(C)C(=O)CC[C@H]5[C@@H]3C[C@@H]4S2)c(C)c1,59.6% (inactive)
13,O=C(O)C(Br)CBr (stereo not given),97.1% (inactive)
14,CC(C)c1cccc(C(C)C)c1O,107% (inactive) and 95.3% (inactive)
15,CC1(C)N=C(N)N=C(N)N1c1ccc(CCC(=O)Nc2ccc(S(=O)(=O)F)cc2)cc1,92.8% (inactive)
16,C/C(=C\c1ccn(-c2ccc(N)cc2F)n1)[C@@H]1C[C@@H]2O[C@]2(C)CCC[C@H](C)[C@H](O)[C@@H](C)C(=O)C(C)(C)[C@@H](O)CC(=O)O1,61.1% (inactive)
17,CC1=C2[C@H]3OC(=O)[C@@H](C)[C@@H]3CC[C@@]2(C)C=CC1=O,110% (inactive)
18,COC1C(O)CC(OC2CC(Oc3cc4cc5c(c(O)c4c(O)c3C)C(=O)[C@@H](OC3CC(OC4CC(OC6CC(C)(O)C(OC(C)=O)C(C)O6)C(O)C(C)O4)C(O)C(C)O3)[C@H]([C@H](OC)C(=O)[C@@H](O)[C@@H](C)O)C5)OC(C)C2OC(C)=O)OC1C (stereo not given in full),4.26% (active)
19,CCCC(C)SP(=S)(SC(C)CCC)SC(C)CCC (stereo not given),110% (inactive)
